# FadD28 FP inh: inhibitors of Mycobacterium tuberculosis FadD28 bisubstrate binding | hit rate 0.22% among 360,000 | FadD28 bisubstrate probe binding, fluorescence polarization | AID 588549 | inhibition, % at 12.5 µM; in the data active = inhibition above about 8.5%, passing the limit was not always enough
# Rv3671c protease: inhibits the M. tuberculosis serine protease Rv3671c; AID 2606; inhibition, % at 5.96 µM; P9WHR9; hit rate 0.048% among 320,000; in the data active = inhibition above about 38%;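 also: extracellular domain of Rv3671c used as enzyme; 0% = enzyme with DMSO and 100% = no enzyme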
# Mtb FBA inh: inhibitors of M. tuberculosis fructose-bisphosphate aldolase | inhibition, % at 1 µM | AID 588726 | hit rate 2.3% among 360,000 | purified M. tuberculosis FBA, fluorescence read-out | P9WQA3; in the data active = inhibition above about 27%;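 also: 0% = vehicle and 100% = reference inhibitor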
# Target sequence (P9WQA3 whole entry, looked up): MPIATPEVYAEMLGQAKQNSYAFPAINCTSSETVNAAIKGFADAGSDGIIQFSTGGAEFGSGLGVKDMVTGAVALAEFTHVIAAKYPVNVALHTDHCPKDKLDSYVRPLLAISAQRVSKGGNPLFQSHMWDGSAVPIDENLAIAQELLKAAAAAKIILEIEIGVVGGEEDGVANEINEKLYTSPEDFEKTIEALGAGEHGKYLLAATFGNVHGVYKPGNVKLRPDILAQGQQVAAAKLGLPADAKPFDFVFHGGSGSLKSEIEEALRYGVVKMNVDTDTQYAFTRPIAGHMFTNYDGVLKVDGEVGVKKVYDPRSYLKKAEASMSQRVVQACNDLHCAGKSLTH
# BioA inh: BioA (M. tuberculosis) enzyme inhibition; purified M. tuberculosis BioA enzyme, plate reader; inhibition, % at 9.99 µM; hit rate 0.096% among 360,000; AID 602481; in the data active = inhibition above about 40%
# GDH-TPI counter: inhibits GDH-TPI coupling enzymes, artifact for Mtb FBA screen | GDH-TPI coupled enzyme counterscreen, NADH absorbance | inhibition, % at 4.8 µM | hit rate 1.2% among 360,000; in the data active = inhibition above about 30%;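 also: 0% = DMSO wells and 100% = wells lacking the enzyme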
# An asterisk follows results filed as active; x = no result shown; + = active, no number. The list is not random: actives were taken first. Their share in the collection is about 3%.
SMILES,FadD28 FP inh,Rv3671c protease,Mtb FBA inh,BioA inh,GDH-TPI counter
Cc1ccc(S(=O)(=O)Nc2ccc3c(c2)C(=O)N([C@H](C)CO)C[C@@H](C)[C@@H](CN(C)Cc2ccc4c(c2)OCO4)OCCCC[C@@H](C)O3)cc1,x,x,x,-2,x
Cc1oc2c(C)c3oc(=O)c(CCC(=O)NCCCN4CCCC4=O)c(C)c3cc2c1C,0,3,14,-1,9
CC(=O)/C=N/Nc1ccccc1,-1,0,2,0,36*
N#C/C(=N\Nc1ccc(Cl)cc1)C(N)=S,-1,2,-18,1,4
Cc1cc2cc(CNC(=O)Nc3ccc(Cl)c(Cl)c3)ccc2n1C,13*,-13,2,-2,-2
Cc1c(OCC(=O)NCCN2CCOCC2)ccc2c1oc(=O)c1ccccc12,-5,-3,124*,3,14
O=C(O)c1cccnc1SCc1cn2cc(Br)ccc2n1,0,-1,4,x,3
CCS(=O)(=O)Nc1ccc2c(c1)C(=O)N(C)C[C@@H](OC)[C@@H](C)CN(C(=O)C1CCC1)[C@@H](C)CO2,x,x,x,0,x
CN(c1ccccc1)c1ccc(/C=N/NC(=O)CC#N)cc1,-3,8,9,x,31*
COc1ccc2c(COC(=O)CCS(=O)(=O)c3ccccc3)cc(=O)oc2c1,-4,-16,134*,x,-1
CCN=c1scc(-c2ccco2)n1/N=C/c1ccc(O)cc1,-4,8,0,0,15
CCN(CC)c1ccc(C=Nc2cccc(S(=O)(=O)N3CCOCC3)c2)c(O)c1,-4,-5,-2,-3,61*
Nc1c(C(=O)N/N=C/c2ccccc2Cl)oc2nc(-c3ccccc3)cc(-c3ccco3)c12,1,4,4,-3,2
COc1cc(/C=N/Nc2nc(C)cc(C)n2)ccc1O,-3,x,-2,-1,36*
Cc1cc2c(c(=O)n1Cc1cccnc1)C(c1ccccc1)C(C#N)=C(N)O2 (stereo unspecified),-1,-1,0,48*,-8
C[C@H](CO)N1C[C@H](C)[C@@H](CN(C)C(=O)Nc2cccc3ccccc23)Oc2ccc(NC(=O)NC3CCCCC3)cc2C1=O,x,x,x,-1,x
COc1ccc(-c2cc(=O)c3c(OC)c(OC)c(OC)c(OC)c3o2)cc1,-1,x,2,1,51*
C[C@@H]1CN([C@H](C)CO)C(=O)c2cc(NS(=O)(=O)c3cn(C)cn3)ccc2O[C@@H](C)CCCCO[C@@H]1CN(C)S(=O)(=O)c1ccccc1,x,x,x,-1,x
COc1cccc(-c2cn(CC[C@H]3CC[C@@H](NC(C)=O)[C@@H](CO)O3)nn2)c1,x,x,x,-1,x
COc1ccccc1-c1cn(CC[C@H]2CC[C@@H](NC(=O)NC(C)C)[C@@H](CO)O2)nn1,x,x,x,2,x
CC(=O)NC(c1ccco1)c1cc(Cl)c2ccc(Cl)nc2c1O (stereo unspecified),-3,-13,-1,-1,3
C=CCn1c(=O)/c(=C/c2ccc(Cl)cc2)s/c1=C(\C#N)c1nnc2n1CCCCC2,-1,x,-2,x,33*
CC(C)NC(=O)N(C)C[C@@H]1Oc2cc(-c3ccccc3F)ccc2S(=O)(=O)N([C@@H](C)CO)C[C@H]1C,x,x,x,0,x
COc1cc2cc(C(=O)Nc3ccc4c(c3)OCCO4)[nH]c2cc1OC,-2,7,2,-1,36*
Cc1cccc(NC(=S)NC(=O)/C=C/c2ccco2)n1,-2,2,-2,x,33*
SMILES,FadD28 FP inh,Rv3671c protease,Mtb FBA inh,BioA inh,GDH-TPI counter
CC(=O)N1C[C@H]2[C@@H](c3ccccc31)[C@@H](CO)N2C(=O)CC1CC1,x,x,x,-4,x
CCN(CC)C(=O)c1cc2c(=O)n3ccccc3nc2s1,1,2,186*,-1,24
O=C1c2cccc3cccc(c23)C(=O)N1CC1CCN(S(=O)(=O)c2ccc(F)cc2)CC1,0,-11,7,x,5
COC(=O)Cc1c(C)c2ccc(OCC(=O)N3CCOCC3)cc2oc1=O,-1,10,123*,-1,26
O=C(N[C@H]1CC[C@H](CCn2cc(C3(O)CCCC3)nn2)O[C@H]1CO)C1CCOCC1,x,x,x,0,x
Cc1ccc(S(=O)(=O)Nc2ccc3c(c2)C(=O)N([C@H](C)CO)C[C@H](C)[C@@H](CN(C)C(=O)Nc2ccc4c(c2)OCO4)OCCCC[C@H](C)O3)cc1,x,x,x,-1,x

# Screening results: PubChem, several laboratories
